NPR2 activator – GC-B (human) receptor activation. P20594. HEK293-GC-B cells, CNP EC30, cGMP TR-FRET; 0% at EC30 CNP, 100% saturating CNP. activation, % at 10 µM. hit rate 0.11% among 370,000;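 active = activation at 10 µM reaching about 35% in either raw or pattern-adjusted values, limit read from the data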
Rce1 inh – inhibitors of yeast Ras-converting enzyme | Q03530 | yeast membranes, quenched prenylated peptide cleavage fluorescence | calls only | hit rate 0.27% among 290,000 | AID 2563;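 active = fall in fluorescence gain of 50% or more versus controls, with final raw signal at or below 3038400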;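 also: plate controls were neutral control wells for no effect and wells lacking membranes for full effect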
GC-A act – GC-A (human) enzyme activation; HEK293 GC-A cells, cGMP TR-FRET, EC30 ANP; 0% at EC30 ANP, 100% saturating ANP; activation, % at 10 µM; hit rate 0.14% among 370,000; AID 1671463; in the data active = activation above about 40%
PLCg1 inh – blocks human PLC-gamma1 enzyme activity. purified PLC-gamma1, fluorogenic substrate, fluorescence. P19174. hit rate 0.84% among 370,000. inhibition, % at 12.2 µM; in the data active = inhibition above about 9.5%
PfM18AAP inh-1 – PfM18AAP enzyme inhibition; hit rate 1.2% among 290,000; inhibition, % at 7.35 µM; AID 1822; recombinant PfM18AAP, H-Glu-NHMec fluorogenic cleavage;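 active = inhibition above the campaign mean inhibition over all tested compounds plus 3 SD, cut at about 28% in these data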;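 also: 0% = plate median of test compound wells and 100% = 2 mM ZnCl2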
PLC-beta3 inh – blocks human PLC-beta3 enzyme activity. Q01970. Purified PLC-beta3, fluorogenic substrate, fluorescence. inhibition, % at 12.2 µM. hit rate 0.18% among 370,000. AID 720704; in the data active = inhibition above about 11%;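 also: 0% = median of compound wells on plate and 100% = full blocker control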
Target sequence (Q01970 whole entry, looked up): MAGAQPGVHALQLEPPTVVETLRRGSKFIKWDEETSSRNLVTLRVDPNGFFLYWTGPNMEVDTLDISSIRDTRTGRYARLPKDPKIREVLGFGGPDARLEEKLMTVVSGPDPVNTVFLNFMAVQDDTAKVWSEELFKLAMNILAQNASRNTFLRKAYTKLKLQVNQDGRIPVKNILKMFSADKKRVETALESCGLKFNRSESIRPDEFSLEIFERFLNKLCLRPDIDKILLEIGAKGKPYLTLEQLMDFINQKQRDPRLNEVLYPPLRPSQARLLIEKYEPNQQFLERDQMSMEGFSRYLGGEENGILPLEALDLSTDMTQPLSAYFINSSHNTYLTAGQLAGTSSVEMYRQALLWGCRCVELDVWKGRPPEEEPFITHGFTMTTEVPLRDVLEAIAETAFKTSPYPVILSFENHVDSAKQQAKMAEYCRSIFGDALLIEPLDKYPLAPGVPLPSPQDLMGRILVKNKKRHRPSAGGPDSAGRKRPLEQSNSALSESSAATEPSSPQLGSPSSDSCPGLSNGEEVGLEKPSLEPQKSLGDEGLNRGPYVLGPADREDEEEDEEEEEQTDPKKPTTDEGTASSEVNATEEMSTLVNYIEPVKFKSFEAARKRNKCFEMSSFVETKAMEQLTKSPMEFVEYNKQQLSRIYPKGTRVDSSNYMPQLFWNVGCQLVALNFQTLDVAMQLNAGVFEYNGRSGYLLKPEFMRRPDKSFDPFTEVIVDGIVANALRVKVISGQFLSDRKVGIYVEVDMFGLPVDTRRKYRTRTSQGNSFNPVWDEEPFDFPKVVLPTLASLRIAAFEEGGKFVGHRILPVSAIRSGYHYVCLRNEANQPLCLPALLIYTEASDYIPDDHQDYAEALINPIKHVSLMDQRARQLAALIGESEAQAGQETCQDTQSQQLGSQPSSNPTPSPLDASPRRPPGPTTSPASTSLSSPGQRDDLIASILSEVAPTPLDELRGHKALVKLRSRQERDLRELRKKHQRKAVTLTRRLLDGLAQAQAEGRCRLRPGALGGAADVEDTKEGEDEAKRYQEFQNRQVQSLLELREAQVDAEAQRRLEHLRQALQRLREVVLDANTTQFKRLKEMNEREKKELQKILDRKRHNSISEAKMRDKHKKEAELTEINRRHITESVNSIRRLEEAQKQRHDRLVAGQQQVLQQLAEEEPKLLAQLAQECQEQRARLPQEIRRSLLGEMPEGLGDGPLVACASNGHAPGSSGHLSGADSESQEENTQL
PfM18AAP inh-2 – PfM18AAP inhibition, confirmation. inhibition, % at 7.35 µM. recombinant PfM18AAP, H-Glu-NHMec fluorogenic cleavage. hit rate 28% among 2,400. shares compounds with PfM18AAP inh-1;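 active = mean inhibition over replicate wells above the hit cutoff set for the earlier primary screen, cut at about 29% in these data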;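 also: 0% = median of test compound wells and 100% = 2 mM ZnCl2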
CTSL1 confirm – counter-screen for PFM18AAP inhibitors: confirmation of human cathepsin L inhibitors | shares compounds with PfM18AAP inh-1 | purified cathepsin L1, Z-Leu-Arg-MCA fluorescence | inhibition, % at 5.96 µM | 2,400 tested, under 10 active;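 active = average inhibition across replicates above the hit cutoff set in the earlier primary screen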;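 also: 0% = median of test compound wells and 100% = Z-Phe-Ala-diazomethylketone 1 µM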
* marks the source's active call; other numbers are inactive results; i = inactive; / = not tested or not shown. This is a sample that favours compounds with a hit; in the whole collection about 2.2% have one here.

SMILES	NPR2 activator	Rce1 inh	GC-A act	PLCg1 inh	PfM18AAP inh-1	PLC-beta3 inh	PfM18AAP inh-2	CTSL1 confirm
CCOC(=O)C1CCN(C(=O)COC(=O)c2ccc(Br)o2)CC1	-1.5	i	3.1	-2.1	-3.5	2.9	/	/
O=C(NC(=S)N1CCc2ccccc21)c1ccc(Br)o1	0.0	i	3.9	-6.2	2.9	-9.7	/	/
CCN(CC)C(=O)c1c(C)[nH]c(=S)c(C#N)c1-c1ccco1	-0.2	i	-3.1	-7.3	56.4*	-14.8	20.8	1.4
O=C(CSc1ccc(Cl)cc1)Nn1cnnc1	2.8	i	5.6	0.5	39.8*	-2.7	51.8*	-5.1
O=C(O)C[C@H]1c2cc(F)ccc2S(=O)(=O)N1C1CCCCC1	10.9	i	-0.1	4.4	/	0.7	/	/
O=C(NCC1CCCO1)NC1(C(F)(F)F)Oc2ccccc2O1 (stereo not drawn)	2.4	/	2.8	3.0	36.8*	-0.9	-16.2	0.7
Cc1ccc(Cn2cc(COC(=O)NCC(C)C)nn2)cc1	6.4	/	0.1	2.5	/	-14.7	/	/
O=C1CC(c2ccccc2)Oc2cc(O)cc(O)c21 (stereo not drawn)	-11.3	i	-2.7	0.3	/	-0.6	/	/
COc1cc(OC)c2c(c1O)OC(c1ccccc1)CC2=O (stereo not drawn)	10.2	i	-0.3	-13.0	48.9*	-17.8	-0.3	4.0
O=C(/C=C/c1ccc(O)c(O)c1)NC(=O)c1ccccc1O	-2.9	i	-1.7	-32.4	77.2*	-44.8	62.3*	-0.9
CCOC(=O)[C@@]12CN(C(=O)OC(C)(C)C)CC=C1N(Cc1ccc(OC)cc1)C(=O)[C@H]2CC(=O)N1CCC(c2ccccc2)CC1	3.7	/	-1.3	-1.0	/	3.7	/	/
O=C(C1CC1)N1CCN(c2ccc(O)cc2)CC1	-2.2	/	1.4	-2.1	43.1*	-5.3	-31.6	-2.4
COc1ccc2cc(C(N)=O)c(=Nc3ccccc3)oc2c1	0.7	i	2.1	-42.0	2.7	-56.6	/	/
O=C(Nn1cnnc1)c1ccc(OC(F)(F)C(F)C(F)(F)F)cc1 (stereo not drawn)	5.5	i	0.6	0.8	38.5*	-0.1	5.5	-5.9
O=C(CSc1nc2ccccc2n1Cc1ccccc1Cl)N/N=C\c1cccc(Oc2ccccc2)c1	11.1	/	7.9	1.3	/	0.3	/	/
O=C(/C=C/c1ccc([N+](=O)[O-])cc1)NCc1cccnc1	9.5	i	1.2	1.8	-6.2	3.2	/	/
Cc1cccc(NC(=S)NCc2ccco2)n1	-3.2	i	-0.9	-0.9	37.8*	-9.0	-35.2	1.1
CCN1CCc2c(sc(NC(=O)c3ccc(C(=O)c4ccccc4)cc3)c2C(N)=O)C1	-6.9	i	0.8	-111.7	-3.0	-191.3	/	/
CCN(CC)c1ccc(-n2c(C)cc(C=O)c2C)cc1	-5.5	i	-3.7	-15.8	33.2*	-16.8	-46.9	0.0
Cn1c(=O)c(=O)n(C)c2cc(S(=O)(=O)N3CCN(CCO)CC3)ccc21	3.1	/	3.3	-5.5	/	-8.0	/	/
CCOc1ccc(NC(=S)c2ccc3ccccc3n2)cc1	-0.6	i	-2.8	5.3	40.9*	-9.2	-30.4	-4.8
CN(C)c1ccc(NC(N)=S)cc1	-10.2	i	-5.0	1.3	49.1*	0.8	19.5	-3.1
Cc1ccc(Cn2c(SCCN3CCCCC3)nc3c2c(=O)[nH]c(=O)n3C)cc1	-1.9	i	0.9	2.3	38.1*	-1.4	-0.1	3.9
COc1cc(C(=O)Nc2cccc3cccnc23)cc(OC)c1OC	6.0	i	2.4	1.2	-20.8	-3.6	/	/
CCOC(=O)C1=C(C)Nc2ncnn2C1/C=C/c1ccccc1 (stereo not drawn)	-8.2	i	36.5	0.5	5.7	1.1	/	/
SMILES	NPR2 activator	Rce1 inh	GC-A act	PLCg1 inh	PfM18AAP inh-1	PLC-beta3 inh	PfM18AAP inh-2	CTSL1 confirm
CC[C@H](CCCc1ccccc1OC)CCS(=O)(=O)N(C)C	0.4	/	2.6	-3.5	/	-5.2	/	/
CCN(CC)C(=O)CC[C@@H]1CC[C@]2(CCCN(Cc3ccc(Br)cc3)C2)O1	-7.7	/	-2.9	2.0	/	4.5	/	/
Cc1ccccc1CN1CCCCC(NC(=O)c2ccc3ccccc3c2)C1=O (stereo not drawn)	-2.7	/	4.2	1.5	/	-1.0	/	/
COc1ccc(C(=O)/C=C2/Sc3cc4c(cc3N2C)OCO4)cc1	3.7	i	5.6	-6.4	39.7*	-10.2	-44.8	1.5
N#Cc1ccccc1N1CCN(C(=O)C2CCN(c3ncnc4c3sc3cccc(F)c34)CC2)CC1	1.9	/	-2.7	-12.7	/	-23.7	/	/
CC(C)C[C@@H]1COc2cc(N3CCSCC3)ccc2S(=O)(=O)N1C	-0.5	/	3.3	0.2	/	-0.5	/	/
NC(=O)N/N=C/c1coc2ccc(O)cc2c1=O	1.2	i	1.0	-2.9	66.0*	-13.4	56.6*	-3.2
COC(=O)[C@]12C[C@H](CC(=O)NCCCN3CCCC3=O)C(=O)N(CCC3=CCCCC3)C1=C[C@H](C1CCCC1)O[C@@H]2C	0.7	/	3.1	1.0	/	1.3	/	/
O=C(O)c1ccccc1C(=O)Nc1nccs1	1.7	i	2.8	5.5	-5.2	-0.4	/	/
CC(=O)N(c1ccc2oc(=O)sc2c1)S(=O)(=O)c1cccs1	4.1	i	5.4	-1.0	40.0*	1.5	-23.1	2.9
Cc1nn(-c2ccc(F)cc2)c2nc(N)c(C#N)c(-c3ccc(O)c(O)c3)c12	1.8	i	8.7	-35.9	69.4*	-45.1	48.1*	-1.4
Cc1nc2ccccn2c1C(=O)NNC(=O)Nc1ccccc1	-1.8	i	2.1	0.0	66.2*	-7.5	66.6*	-0.4
CC(Sc1nc(C(C)(C)C)cc(-c2ccccc2)c1C#N)C(=O)Nc1ccccc1 (stereo not drawn)	3.2	i	-1.1	2.6	33.1*	2.6	-18.1	-0.8
OC(c1ccccc1)(c1ccccc1)C1CCN(CCCNc2ccc(C(F)(F)F)cc2)CC1	-11.2	/	-17.8	5.8	/	7.2	/	/
COCC(=O)N/N=C/c1ccc(Sc2nc3ccccc3s2)o1	-4.4	i	6.5	-2.1	-1.4	-3.5	/	/
CC(=O)c1cc(-c2ccc(F)cc2)n(CCC(=O)Nc2cc(C)[nH]n2)c1C	0.6	i	-0.7	1.7	57.1*	0.3	-48.1	-4.9
COc1ccc(-n2c(CNC(=O)COc3ccccc3)n[nH]c2=S)cc1	0.9	i	0.0	0.5	32.7*	0.3	4.0	-0.6
COc1cc(CNc2ccc(CNc3ncn[nH]3)cc2)ccc1OCc1ccccc1	3.5	i	-4.6	-2.5	46.6*	-3.2	-4.9	4.4
Cc1cc(NC(=O)c2ccc(NS(=O)(=O)c3ccccc3F)cc2)no1	-8.0	/	1.3	-0.1	/	-2.9	/	/
